Test results taken from PubChem BioAssay AID1159580 (chemical genetic matrix, 2015).
The campaign covered roughly 5,500 compounds. About 2,000 (36%) were called active. About 18% were inconclusive and are not listed. Rule as the data show it: active = normalized growth mostly below about 0.91 (no sharp cut-off); inconclusive = no clear call, values can overlap the other calls; inactive = mostly above about 0.92. This is one part of the list.

Test: chemical genetic growth profiling, strain panel (AID 1159580);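 also: tested at 20 µM; growth read once vehicle control cultures reached saturation at 30 °C; 1 = growth at the plate median or of vehicle wells; lower values mean less growth of the strain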
Details: growth OD

Measured: normalized growth

NC(=O)c1ncn([C@@H]2O[C@H](CO)[C@@H](O)[C@H]2O)n1
inactive: S. cerevisiae deletion strains, locus YJR075W, strain HOC1, active compounds read low 0.989 | S. cerevisiae deletion strains, locus YKL009W, strain mrt4, active compounds read low 0.992 | S. cerevisiae deletion strains, locus YKL068W, active compounds read low 0.981 | S. cerevisiae deletion strains, locus YKL085W, strain MDH1 (second series), active compounds read low 1 | S. cerevisiae deletion strains, locus YKL085W, strain MDH1, active compounds read low 1 | S. cerevisiae deletion strains, locus YKL160W, strain elf1, active compounds read low 0.984 | S. cerevisiae deletion strains, locus YKL190W, strain CNB1, active compounds read low 0.988 | S. cerevisiae deletion strains, locus YKR001C, strain vps1, active compounds read low 0.984 | S. cerevisiae deletion strains, locus YKR026C, strain gcn3, active compounds read low 0.984 | S. cerevisiae deletion strains, locus YKR091W, strain srl3, active compounds read low 0.982 | S. cerevisiae deletion strains, locus YLL001W, strain dnm1, active compounds read low 0.984 | S. cerevisiae deletion strains, locus YLL026W, active compounds read low 0.984 | S. cerevisiae deletion strains, locus YLL041C, strain sdh2, active compounds read low 0.983 | S. cerevisiae deletion strains, locus YLR027C, strain aat2, active compounds read low 0.983 | S. cerevisiae deletion strains, locus YLR039C, strain RIC1, active compounds read low 1.01 | S. cerevisiae deletion strains, locus YLR058C, strain SHM2, active compounds read low 0.999 | S. cerevisiae deletion strains, locus YLR102C, strain apc9, active compounds read low 0.998 | S. cerevisiae deletion strains, locus YLR113W, strain HOG1, active compounds read low 0.977 | S. cerevisiae deletion strains, locus YLR221C, strain rsa3, active compounds read low 0.982 | S. cerevisiae deletion strains, locus YLR258W, strain gsy2, active compounds read low 0.98 | S. cerevisiae deletion strains, locus YLR262C, strain YPT6 (second series), active compounds read low 0.987 | S. cerevisiae deletion strains, locus YLR262C, strain YPT6, active compounds read low 0.977 | S. cerevisiae deletion strains, locus YLR268W, strain sec22, active compounds read low 0.987 | S. cerevisiae deletion strains, locus YLR320W, strain mms22, active compounds read low 0.993 | S. cerevisiae deletion strains, locus YLR330W, strain CHS5, active compounds read low 0.989 | S. cerevisiae deletion strains, locus YLR342W, strain FKS1 (second series), active compounds read low 0.991 | S. cerevisiae deletion strains, locus YLR342W, strain FKS1, active compounds read low 0.985 | S. cerevisiae deletion strains, locus YLR357W, strain rsc2, active compounds read low 0.995 | S. cerevisiae deletion strains, locus YLR370C, strain arc18, active compounds read low 0.984 | S. cerevisiae deletion strains, locus YLR371W, strain rom2, active compounds read low 0.985 | S. cerevisiae deletion strains, locus YLR384C, strain iki3, active compounds read low 0.979 | S. cerevisiae deletion strains, locus YLR418C, strain cdc73, active compounds read low 1.03 | S. cerevisiae deletion strains, locus YML016C, strain PPZ1, active compounds read low 1 | S. cerevisiae deletion strains, locus YML032C, strain rad52, active compounds read low 0.988 | S. cerevisiae deletion strains, locus YML120C, strain ndi1, active compounds read low 0.99 | S. cerevisiae deletion strains, locus YML124C, strain tub3, active compounds read low 0.985 | S. cerevisiae deletion strains, locus YMR058W, strain fet3, active compounds read low 0.998 | S. cerevisiae deletion strains, locus YMR078C, strain ctf18, active compounds read low 0.979 | S. cerevisiae deletion strains, locus YMR125W, strain sto1, active compounds read low 0.991 | S. cerevisiae deletion strains, locus YMR129W, active compounds read low 0.997 | S. cerevisiae deletion strains, locus YMR205C, strain PFK2, active compounds read low 0.996 | S. cerevisiae deletion strains, locus YMR223W, strain ubp8, active compounds read low 0.989 | S. cerevisiae deletion strains, locus YMR231W, strain pep5, active compounds read low 0.974 | S. cerevisiae deletion strains, locus YMR263W, strain SAP30, active compounds read low 0.986 | S. cerevisiae deletion strains, locus YMR307W, strain GAS1, active compounds read low 1 | S. cerevisiae deletion strains, locus YNL067W, strain RPL9B, active compounds read low 1 | S. cerevisiae deletion strains, locus YNL071W, strain lat1, active compounds read low 0.988 | S. cerevisiae deletion strains, locus YNL128W, strain TEP1, active compounds read low 1 | S. cerevisiae deletion strains, locus YNL153C, strain GIM3, active compounds read low 1 | S. cerevisiae deletion strains, locus YNL183C, strain NPR1, active compounds read low 0.933 | S. cerevisiae deletion strains, locus YNL209W, strain ssb2, active compounds read low 1 | S. cerevisiae deletion strains, locus YNL233W, strain BNI4, active compounds read low 1.01 | S. cerevisiae deletion strains, locus YNL248C, strain rpa49, active compounds read low 0.986 | S. cerevisiae deletion strains, locus YNL250W, strain rad50, active compounds read low 0.989 | S. cerevisiae deletion strains, locus YNL271C, strain bni1, active compounds read low 0.994 | S. cerevisiae deletion strains, locus YNL298W, strain CLA4, active compounds read low 0.97 | S. cerevisiae deletion strains, locus YNL307C, strain MCK1, active compounds read low 1 | S. cerevisiae deletion strains, locus YNL322C, strain KRE1 (second series), active compounds read low 0.979 | S. cerevisiae deletion strains, locus YNL322C, strain KRE1, active compounds read low 1 | S. cerevisiae deletion strains, locus YNR049C, strain mso1, active compounds read low 0.986 | S. cerevisiae deletion strains, locus YNR052C, strain pop2, active compounds read low 0.977 | S. cerevisiae deletion strains, locus YOL006C, strain TOP1, active compounds read low 1.05 | S. cerevisiae deletion strains, locus YOL012C, strain htz1 1.07 | S. cerevisiae deletion strains, locus YOL147C, strain pex11, active compounds read low 0.981 | S. cerevisiae deletion strains, locus YOR001W, strain rrp6, active compounds read low 0.982 | S. cerevisiae deletion strains, locus YOR061W, strain CKA2, active compounds read low 0.998 | S. cerevisiae deletion strains, locus YOR069W, strain VPS5, active compounds read low 1 | S. cerevisiae deletion strains, locus YOR070C, strain gyp1, active compounds read low 0.98 | S. cerevisiae deletion strains, locus YOR080W, strain dia2, active compounds read low 0.979 | S. cerevisiae deletion strains, locus YOR083W, strain WHI5, active compounds read low 0.986 | S. cerevisiae deletion strains, locus YOR106W, strain vam3, active compounds read low 0.989 | S. cerevisiae deletion strains, locus YOR136W, strain idh2, active compounds read low 0.984 | S. cerevisiae deletion strains, locus YOR144C, strain elg1, active compounds read low 0.985 | S. cerevisiae deletion strains, locus YOR184W, strain ser1, active compounds read low 0.992 | S. cerevisiae deletion strains, locus YOR231W, strain MKK1, active compounds read low 0.975 | S. cerevisiae deletion strains, locus YOR265W, strain rbl2, active compounds read low 0.972 | S. cerevisiae deletion strains, locus YOR270C, strain vph1, active compounds read low 1.02 | S. cerevisiae deletion strains, locus YOR290C, strain snf2, active compounds read low 0.976 | S. cerevisiae deletion strains, locus YOR316C, strain cot1, active compounds read low 0.99 | S. cerevisiae deletion strains, locus YPL051W, strain arl3, active compounds read low 0.98 | S. cerevisiae deletion strains, locus YPL055C, strain LGE1, active compounds read low 0.951 | S. cerevisiae deletion strains, locus YPL078C, strain atp4, active compounds read low 0.992 | S. cerevisiae deletion strains, locus YPL106C, strain sse1, active compounds read low 0.939 | S. cerevisiae deletion strains, locus YPL240C, strain hsp82, active compounds read low 0.992 | S. cerevisiae deletion strains, locus YPL241C, strain CIN2, active compounds read low 0.985 | S. cerevisiae deletion strains, locus YPL256C, strain CLN2, active compounds read low 0.981 | S. cerevisiae deletion strains, locus YPR119W, strain clb2, active compounds read low 0.985 | S. cerevisiae deletion strains, locus YPR141C, strain kar3, active compounds read low 0.989 | S. cerevisiae deletion strains, locus YPR163C, strain tif3, active compounds read low 0.978 | S. cerevisiae deletion strains, locus YPR167C, strain met16, active compounds read low 0.995 | S. cerevisiae deletion strains, strain wtn01, active compounds read low 0.983 | S. cerevisiae strains, strain wild type, active compounds read low 0.996
